Screening results: PubChem BioAssay, National Center for Advancing Translational Sciences (NCATS)
Sampled rows, rich in hits. Any-hit rate of the full collection: about 2.4%.
Casp7 inh – blocks human caspase-7 allosterically or competitively | recombinant caspase-7, Ac-DEVD-AFC fluorescence rate | Potency, µM (titrated, usually from 57.5 µM), for the others: top-dose activity change, negative = inhibition, hits mostly inhibitors | AID 889 | hit rate 0.02% among 75,000 | P55210; active = well fitted inhibition curve with a large enough effect in the main read-out, with a control signal flat, not every such curve was filed as active; inconclusive = small, poorly fitted or top-dose-only effect, or a change in a side signal; note: % of control where 0% means no effect
Tau fil binding – binders of human tau filaments; recombinant tau filaments, thioflavin S fluorescence, 15 h; filaments grown with octadecylsulfate alongside compound; AID 596; Potency, µM (series often up to 57.1 µM), for the others: at the top dose activity change, negative = inhibition; hit rate 2% among 71,000;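 note: % is set by controls: 0 for no effect and ±100 for the full control effect; actives lower thioflavin S fluorescence by blocking filaments or displacing dye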
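Thioflavine S fluorescence (ex 450, em 510 nm) reports filaments formed from 1 uM human tau plus 30 uM ODS over 15 h at 37 C (10 mM HEPES pH 7.4, 100 mM NaCl, 5 mM DTT); compounds displacing dye or blocking filaments lower signal.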
ALOX15B inhib – inhibitors of human 15-lipoxygenase 2 (ALOX15B); purified 15hLO-2, xylenol orange hydroperoxide absorbance; Potency, µM (highest dose often 57.1 µM), for inactives: top-dose activity change, negative = inhibition, actives largely listed as inhibitors; hit rate 0.56% among 110,000; AID 881; O15296; note: % is set by controls: 0 for no effect and ±100 for the full control effect; nearly all actives have a fitted effect of over 60% in size
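Purified human 15hLO-2 (50 nM) preincubated 15 min with compound, then 45 uM arachidonic acid for 90 min at RT in 25 mM Hepes pH 7.5, 0.01% Triton X-100. Hydroperoxide detected by Fe-xylenol orange; 573/405 nm absorbance ratio.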
Caspase-1 inhib – caspase-1 (human) inhibition, allosteric or competitive. P29466. hit rate 0.03% among 75,000. Caspase-1 enzyme, Ac-WEHD-AFC fluorogenic rate. AID 900. Potency, µM (titrated, usually from 57.5 µM), inactives show at the highest dose activity change, negative = inhibition, usual class: inhibitors;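 note: plate controls were vehicle for no effect and no substrate for full effect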
Hsp90 Hop PPI – changes Hsp90-Hop TPR2A binding signal, up or down | AlphaScreen TPR2A-His6 binding biotin-Hsp90 C-terminal peptide | AID 595 | hit rate 0.44% among 71,000 | Potency, µM (series often up to 57 µM), without a hit: at the highest dose activity change, negative = inhibition; active = well fitted curve in either direction with a large enough effect; inconclusive = small, poorly fitted or top-dose-only effect, or another doubt; note: % is set by controls: 0 for no effect and ±100 for the full control effect
ALOX15 inhib – blocks human 15-lipoxygenase activity; purified 15hLO-1, xylenol orange hydroperoxide absorbance; Potency, µM (doses to about 57.1 µM), for the others: at the top dose activity change, negative = inhibition, hits mostly inhibitors; hit rate 1.4% among 74,000; note: % is set by controls: 0 for no effect and ±100 for the full control effect; nearly all actives have a fitted effect of over 55% in size
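Quantitative HTS in 25 mM Hepes pH 7.5 containing 0.01% Triton X-100: human 15hLO-1 at 40 nM, arachidonic acid at 50 uM, 6 min turnover. Product quantified via ferrous oxidation/xylenol orange, 573:405 nm absorbance ratio.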
* hit, by the source's call; u = inconclusive; x = no result given; ! = not confirmed by another sample; [ ] = remark or other dose. Unless noted, calls come from the whole dose curve; as a rule, active = well fitted curve in the direction sought with a large enough effect; inconclusive = small, poorly fitted or top-dose-only effect, or another doubt; inactive = no such curve, though single readings can be large; an effect the other way counts as inactive or inconclusive. Potency is the fitted concentration of half-maximal effect.

SMILES	Casp7 inh	Tau fil binding	ALOX15B inhib	Caspase-1 inhib	Hsp90 Hop PPI	ALOX15 inhib
CCC(=O)OC1CCC2C3CCC4=CC(=O)CC[C@@]4(C)C3CC[C@]12C (stereo not given in full)	-8%	x	-15%	-3%	x	-2%
COCCCn1c(N)c(C(=O)NCCC(C)C)c2nc3ccccc3nc21	u	3%	x	x	25µM*	-22%
Cc1o[nH]c(=O)c1C[C@@H](N)C(=O)O	0%	u	16%	1%	-2%	-10%[25.6 µM]
O=c1c2ccccc2nc(N2CCCC2)n1-c1ccc(Cl)cc1	-2%	-1%	6%	-3%	14%	-5%
CCCCCCn1c(N)c(C(=O)NCCN2CCOCC2)c2nc3ccccc3nc21	u	74%	3%[2.29 µM]	x	u	16µM*
O=C(O)Cc1cccnc1C(=O)O	0%	u	31%	-2%	7.9µM*	-22%[25.6 µM]
Nc1nc(N)c(N=Nc2ccc([As](=O)(O)O)c(O)c2)c(N)n1	-5%[11.5 µM]	-3%[11.4 µM]	-2%[11.4 µM]	-1%[11.5 µM]	-5%[11 µM]	8%[11.4 µM]
CCCCOCCCn1c(N)c(C(=O)OCCOC)c2nc3ccccc3nc21	x	x	-29%	x	x	x
Cc1ccccc1C1=NCC(=O)N(CC(=O)NCc2ccco2)c2sc3c(c21)CCCC3	-2%	17%	-11%	-1%	-7%	25µM*
FC(Cl)(Cl)Cl	0%	8%	-7%	0%	-2%	-4%
O=C(O)c1cccc(Cl)c1	1%	18%	-4%	1%	3%	-4%
C=CCn1c(O)c(C(C)=Nc2ccc(N(CC)CC)cc2)c(=O)[nH]c1=O	-5%	16µM*	-3%	-4%	-10%	-19%
COC(=O)/C=C\C(=O)N[C@@H]1CC[C@@]2(O)[C@H]3Cc4ccc(O)c5c4[C@@]2(CCN3CC2CC2)[C@@H]1O5	0%	32µM*	12%	1%	-1%	-28%[25.6 µM]
COCCOC(=O)C1=C(N)Oc2c(c(=O)oc3ccccc23)[C@@]12C(=O)Nc1ccccc12	x	x	-9%	x	x	x
CCCCC/C=C\C/C=C\C/C=C\C/C=C\CCCC(=O)O	-10%	x	u	u	x	0.32µM*
COc1ccc(Cn2c(N)c(C(=O)NCc3ccco3)c3nc4ccccc4nc32)cc1	u	6.3µM*	-7%	x	-10%	u
COc1ccc2c(c1)CC1(CN2C)C(=O)NC(=O)N(CCc2ccccc2)C1=O (stereo not given)	-25%	148%	-15%	u	-12%	16µM*
O=C(Nc1ccc2c(c1)OCO2)c1cn(Cc2ccc(F)cc2)nn1	0%	13µM*	-9%	-3%	-22%	2%
O=C(c1ccc(CS(=O)(=O)c2ccccc2)o1)N1CCC2(CC1)OCCO2	0%	-17%	2%	0%	-5%	-10%
N[C@H](Cc1ccc(N(CCCl)CCCl)cc1)C(=O)O	-2%	2%	10%	1%	-18%	-1%
CC(C)[N+](C)(CCC(C(N)=O)(c1ccccc1)c1ccccc1)C(C)C	1%	2%[25.6 µM]	-9%	1%	0%[26 µM]	-3%
CCCCn1c(N)c(C(=O)OCC2CCCO2)c2nc3ccccc3nc21 (stereo not given)	u	u	-25%	x	6%	-16%
O=C1CN=C(c2cccs2)c2c(sc3c2CCCC3)N1	-1%	-8%	-14%	-2%	-8%	16µM*
CC(C)NC[C@@H](O)COc1cccc2[nH]ccc12	-3%	u	13%	-2%	3%	-6%[25.6 µM]
Oc1ccc2c3c1O[C@H]1c4[nH]c5c(c4C[C@@]4(O)[C@@H](C2)N(CC2CC2)CC[C@]314)C[C@]1(O)[C@H]2Cc3ccc(O)c4c3[C@@]1(CCN2CC1CC1)[C@@H]5O4	-3%	11%	38%	-1%	-17%	-26%[25.6 µM]
COc1ccccc1CN1CCCCC1c1cccnc1 (stereo not given)	-2%	-9%	0%	-2%	-4%	-1%
O=[N+]([O-])c1cc(C(F)(F)F)cc([N+](=O)[O-])c1Cl	-2%	35%	-10%	2%	-4%	u
N[C@@H](Cc1cc(O)c(O)cc1O)C(=O)O	u	25µM*	33%	u	7.9µM*	u
CC(C)=CCCC1(C)C=Cc2c(O)c3c(c(CC=C(C)C)c2O1)OC12C(=CC4CC1C(C)(C)OC2(C/C=C(/C)C(=O)O)C4=O)C3=O (stereo not given)	-15%	x	u	-5%	x	16µM*
CC1=NN(c2ccccc2)C(=O)[C@@H]1N=Nc1ccc([As](=O)(O)O)c(O)c1	-1%[11.5 µM]	3.2µM*	-13%[11.4 µM]	1%[11.5 µM]	-9%[11 µM]	-6%[11.4 µM]
